RGS8-Gao reg = RGS8-Galphao binding modulators, primary screen, biochemical, multiplexed bead flow cytometry; AID 1423, 2008; Guanine nucleotide-binding protein G(o) subunit alpha (Homo sapiens), P09471; actives lie on both sides; actives 0.34% (n = 220,000); response (percent of control binding), % at 10 µM; in the data active means response below about 60% or above about 140%; inactive means in between;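 further: Galphao activated as the GDP aluminium fluoride complex binding bead-coupled RGS8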
RGS16-Gao = modulators of RGS16 binding to Galphao, primary screen, biochemical, human proteins, multiplexed bead flow cytometry. Regulator of G-protein signaling 16 (Homo sapiens) + Guanine nucleotide-binding protein …. AID 1441, 2008. binding response (% of control), % at 10 µM. bead-based flow cytometry RGS16-Galphao binding, fluorescence; actives lie on both sides. actives 0.38% (n = 220,000); call rule not given here;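 further: Galphao activated by GDP with aluminum fluoride before binding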
Target sequence (O15492 whole entry, looked up): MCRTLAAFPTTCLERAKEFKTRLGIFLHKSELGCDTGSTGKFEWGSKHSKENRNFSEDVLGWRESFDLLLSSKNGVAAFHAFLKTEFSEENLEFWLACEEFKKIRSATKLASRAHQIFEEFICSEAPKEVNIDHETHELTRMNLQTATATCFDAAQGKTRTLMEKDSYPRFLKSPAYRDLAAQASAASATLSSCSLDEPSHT
Target sequence (P09471 whole entry, looked up): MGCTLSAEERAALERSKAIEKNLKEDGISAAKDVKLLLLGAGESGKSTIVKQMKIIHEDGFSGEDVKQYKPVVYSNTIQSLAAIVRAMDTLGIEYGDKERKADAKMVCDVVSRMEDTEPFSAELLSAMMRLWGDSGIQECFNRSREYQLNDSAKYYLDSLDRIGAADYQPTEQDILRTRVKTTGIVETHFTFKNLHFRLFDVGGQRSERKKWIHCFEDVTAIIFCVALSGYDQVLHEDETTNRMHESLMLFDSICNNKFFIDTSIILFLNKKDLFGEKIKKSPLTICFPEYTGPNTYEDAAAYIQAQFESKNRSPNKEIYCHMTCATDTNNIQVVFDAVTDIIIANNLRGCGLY
RGS4-Gao reg = modulators of RGS4 binding to Galphao, primary screen, biochemical, multiplexed bead flow cytometry | Guanine nucleotide-binding protein G(o) subunit alpha (Homo sapiens), P09471 | actives 0.33% (n = 220,000) | binding response (% of control), % at 10 µM | actives lie on both sides; in the data active means binding response below about 49% or above about 150%; inactive means in between;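 further: fluorescent Galphao activated with aluminum fluoride binding bead-coupled RGS4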
Avidin bead fluor = green autofluorescence of compounds with avidin beads – biophysical, 488/530 nm, flow cytometry, artefact control, profiling panel; compound fluorescence 488/530 nm; active compounds read high; actives 0.38% (n = 220,000); fluorescence (KMESF) at 10 µM; AID 1775, 2009; in the data active means fluorescence above about 47
GSH bead fluor = compound fluorescence on glutathione beads, profiling panel, artefact control, biophysical, 488/530 nm, flow cytometry. fluorescence (KMESF) at 10 µM. GSH beads flow cytometry, compound fluorescence 488/530 nm; active compounds read high. actives 0.25% (n = 190,000); in the data active means fluorescence above about 89;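 further: glutathione beads carrying GST-tagged Bcl family fusion proteins plus one bare bead set; values are compound well signal with DMSO vehicle wells as background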
RGS7-Gao reg = RGS7-Galphao binding modulators, primary screen, biochemical, multiplexed bead flow cytometry; actives lie on both sides; AID 1439, 2008; binding response (% of control), % at 10 µM; actives 0.35% (n = 220,000); in the data active means binding response below about 49% or above about 150%; inconclusive means no clear call, values can overlap the other calls; inactive means in between;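 further: fluorescent Galphao held in activated GDP-AlF4 state binding bead-coupled RGS7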
* hit, by the source's call; ? = inconclusive; nt = not tested or not shown; [ ] = dose if it differs, or a comment. Only some compounds are listed: those with a hit (about 1.2% of all), similar ones and a draw of the others.

SMILES	RGS8-Gao reg	RGS16-Gao	RGS4-Gao reg	Avidin bead fluor	GSH bead fluor	RGS7-Gao reg
Cc1ccc(NC(CNS(=O)(=O)c2ccc(Cl)cc2)c2ccccc2)cc1 (stereo unspecified)	94	124	215*[activator]	121*	13	255*[activator]
NNC(=O)CN1CCN(c2ncc(C(F)(F)F)cc2Cl)CC1	102	102	101	23	12	100
CS(=O)(=O)N1CCN(c2ccc([N+](=O)[O-])c(NCc3ccc(Cl)cc3)c2)CC1	102	104	101	15	99*	101
O=C(NCc1ccco1)C(NS(=O)(=O)c1cccc2nsnc12)c1ccccc1 (stereo unspecified)	100	98	99	52*	21	108
CCOc1ccc(N=C(NN)c2ccc3ccccc3n2)cc1	99	95	100	4	9	113
COC(=O)c1cc(N=C(N)N=C(N)N)cc(C(=O)OC)c1	82	74	74	4	nt	?
CC1CC(C)CN(C(=O)c2cc3cc(Br)cc(Br)c3o2)C1 (stereo unspecified)	100	108	102	21	7	101
CCc1nnc(NC(=O)CSc2nnc(CCc3nc4ccccc4[nH]3)n2C)s1	99	103	99	7	286*	99
CCc1cc2c(N3CCCCC3)ncnc2s1	108	113	108	6	247*	108
C=CCn1c(=O)c(C#N)cc2c(=O)n3ccccc3nc21	97	76	83	7	35	83
Cc1ccc2c(c1)sc1nc(=O)n(-c3cccc(Cl)c3)c(=O)n12	109	114	111	25	10	109
COC(=O)c1ccccc1NC(=O)c1nc2nc(C)cc(C)n2n1	99	107	113	134*	31	142
CCCCOc1ccc(S(=O)(=O)Nc2ccc(NC(C)=O)cc2)cc1	108	116	103	5	129*	106
Nn1c(-c2ccccc2Cl)nnc1-c1ccccc1Cl	106	108	119	8	102*	113
Cc1cc(C(=O)O)cc(Br)c1N	98	97	99	9	17	?
CN(C)S(=O)(=O)c1cccc(NC(=S)N2CCc3ccccc32)c1	89	98	131	154*	14	?
CC(=O)Nc1cc2c(=O)n(Cc3ccccc3)c(C)nc2cc1N1CCOCC1	102	105	107	52*	37	113
O=C1NC(=O)C2C1C(c1cccs1)NN2Cc1ccccc1 (stereo unspecified)	99	98	98	9	16	?
COCCNC(=O)C1c2ccccc2C(=O)N(CCOC)C1c1ccc(F)cc1 (stereo unspecified)	101	103	100	48*	26	104
Cc1cc(=O)oc2cc(OCC(=O)N3CCOCC3)ccc12	79	30	94	2	122*	90
CCCCC(=O)N(Cc1ccc(F)cc1)C1CCS(=O)(=O)C1 (stereo unspecified)	104	104	103	7	nt	?
O=C(COc1ccccc1)N1CCN(S(=O)(=O)c2ccc(Cl)cc2)CC1	98	95	99	22	11	100
OC(CNc1ccccc1)Cn1ccc2ccccc21 (stereo unspecified)	99	100	98	9	17	?
Cc1occc1-c1nnc(SCCCC(=O)c2ccc(F)cc2)n1C	100	93	96	8	259*	95
CCOC(=O)c1ccc2c(c1)nc(SCC(=O)c1ccco1)n2CC	91	52	97	5	255*	95
SMILES	RGS8-Gao reg	RGS16-Gao	RGS4-Gao reg	Avidin bead fluor	GSH bead fluor	RGS7-Gao reg
O=C(CSCc1ccc(Cl)cc1)c1ccco1	104	108	108	7	260*	106
CC1=C(C#N)C(=O)N(C2CCS(=O)(=O)C2)C(=O)/C1=C\c1ccco1 (stereo unspecified)	93	93	92	6	nt	?
Cc1cccc(NC(=O)c2sc3nc(-c4ccccc4)cn3c2C)n1	100	92	102	9	22	101
CC(C)Cn1c(N)c(C(=O)CSc2nc3ccccc3c(=O)n2CCCN2CCOCC2)c(=O)n(C)c1=O	102	100	99	12	13	?
CN(CCOc1ccccc1)S(=O)(=O)c1ccc2oc3ccccc3c2c1	100	100	108	60*	29	118
CCc1cc2cc(C)ccc2nc1SCC(=O)N1CCN(C(=O)c2ccco2)CC1	106	125	94	7	254*	95
CC(=O)Nc1ccc(S(=O)(=O)N2CCOCC2)cc1	95	88	78	4	140*	80
CCC(C)NC(=O)CCC(=O)NNc1nc2ccccc2c2nc(C)nn12 (stereo unspecified)	99	100	97	5	8	96
COc1ccc(OC)c(/C(O)=C/C(=O)C(=O)Nc2cc(C)cc(C)c2)c1	100	101	97	15	35	97
COc1cc([N+](=O)[O-])cc(/C=N/NC(=O)Cn2nccc2C)c1O	99	98	100	8	nt	?
Cc1nn(-c2cc(N3CCCC3)ccc2[N+](=O)[O-])c(=O)c2ccccc12	96	86	95	7	33	101
O=C(C1CCC(CNS(=O)(=O)c2cccs2)CC1)N1CCCCC1 (stereo unspecified)	93	55	93	4	35	95
CC(=O)Nc1ccc2c(c1)C(=O)c1ccccc1C2=O	101	101	106	59*	27	114
CC1(c2ccccc2)NC(=O)N(CCOc2ccccc2)C1=O (stereo unspecified)	100	104	103	7	263*	102
CCC(C)NC(=O)C1c2cc(OC)c(OC)cc2C(=O)N(C)C1c1cccs1 (stereo unspecified)	100	104	106	67*	22	116
COc1ccccc1N1CCN(C(=O)CSc2nc(C)c(Cc3ccccc3)c(=O)[nH]2)CC1	101	104	108	78*	15	123
CC(=O)Nc1ccc(OC(=O)c2cc3cc(Br)ccc3oc2=O)cc1	103	101	102	12	9	96
Cc1ccsc1C1C2=C(CCCC2=O)Nc2ncnn21 (stereo unspecified)	102	102	99	14	25	99
CCCCN(CCCC)S(=O)(=O)c1ccc(NS(=O)(=O)c2ccc(NC(C)=O)cc2)cc1	102	99	102	6	6	102

Assay outcomes from PubChem BioAssay.
